The structures appear in SMILES notation. Records with an inconclusive call do not appear. Values without a mark were called inactive. Active and inactive are the calls of the source. The call rests on the fitted dose curve; in most records, active means well fitted inhibition curve with a large enough effect; inconclusive means small, poorly fitted or top-dose-only effect; inactive means flat fitted curve, though single readings scatter.
On the % scale 0 is the no-effect control and ±100 the full control effect; potency means the concentration at half of the fitted maximal effect.

This test concerns KB-3-1. In words: Cytotoxic Profiling of Annotated Libraries Using Quantitative High-Throughput Screening (AID 1296008). Further: nearly all actives have a fitted effect of over 60% in size. As to conditions: Five cell lines viability, CellTiter-Glo ATP luminescence, 48-72 h; max response: stronger effect = lower value. Summed up: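 Cells exposed to compounds for 48 or 72 hr at 37 degrees Celsius. Viability read as ATP-coupled luminescence with CellTiter-Glo after 10 min at room temperature.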
Background: ATP-based viability assays read luminescence as a measure of living cells.
Take `CC1(O)CC(O)C2(O)C=COC(O[C@@H]3O[C@H](CO)[C@@H](O)[C@H](O)[C@H]3O)C12` (some centres undefined): the max response was 0.806%. Regarding `Nc1nc2c(ncn2[C@@H]2O[C@H](CO)[C@@H](O)[C@H]2O)c(=O)[nH]1`, the max response was 4.1%.

On to `C=C1C(O)C(O)C2(CC3C(C)=CCC4C(C)(CO)CCCC34C)OC2C1O` (centres undefined), for which the max response is -3.07%. Take `CCOCCn1nc(CC)c2nc(N3CCC(C(=O)O)CC3)nc(Nc3cc(C)ccn3)c21`: the max response is -10.2%. With `CN(C)C/C=C/C(=O)Nc1cccc(C(=O)Nc2ccc(Nc3nccc(-c4cccnc4)n3)cc2)c1`, the Potency was 3.66 µM (active). On to `C/C=C(\C)C(=O)OCC1OC(OC2OC(COC(=O)/C(C)=C/C)C(OC3OC(CO)C(OC(=O)/C(C)=C/C)C(OC(=O)/C(C)=C/C)C3O)C(O)C2O)C(O)C(O)C1OC1OC(CO)C(OC(=O)/C(C)=C/C)C(OC(=O)/C(C)=C/C)C1O` (centres undefined), for which the max response was -4.08%. The same measure, in the same setting: as for `COC(=O)C12CCC(C)C(C)C1C1=CCC3C4(C)CCC(OC(C)=O)C(C)(C)C4CCC3(C)C1(C)CC2` (centres undefined), the figure is 5.8%; as for `COC1CC(O[C@H]2CC[C@@]3(C)C(=CC[C@]4(O)C3[C@H](OC(C)=O)[C@@H](OC(=O)c3ccccc3)[C@]3(C)[C@@H](C(C)=O)CC[C@@]34O)C2)OC(C)C1OC1CC(OC)C(OC2CC(OC)C(OC3OC(C)C(OC4OC(CO)C(O)C(O)C4O)C(OC)C3O)C(C)O2)C(C)O1` (some centres undefined), 0.0608%. `O=S(=O)(NCC1CC1)c1ccc(Nc2nccc(N3CCCc4cc(O)ccc43)n2)cc1`: the Potency was 14.6 µM (active). Take `CNS(=O)(=O)CC1CCC(N(C)c2ncnc3[nH]ccc23)CC1` (centres undefined): the max response was -6.06%.

On to `C/C(=C\CCC(C)CCO)C(=O)O[C@@H]1[C@@H](O)[C@H](OC2OC=C(C(=O)O)C3CCC(C)(O)C23)O[C@H](CO)[C@H]1O` (some centres undefined), for which the compound was classed as inactive.

Turning to `C[C@H](Oc1ccc(S(C)(=O)=O)cc1C(=O)N1CCN(c2ncc(C(F)(F)F)cc2F)CC1)C(F)(F)F`, the max response is 4.57%.

In the case of `CC(=O)O[C@H]1C[C@@]2(C)[C@@H](CC[C@H]3[C@@]4(C)C=CC(=O)[C@@H](C)[C@@H]4[C@H](O)C(=O)[C@@]32C)/C1=C(/CCC=C(C)C)C(=O)O`, the max response was 4.45%.

In the case of `C[C@@H]1CN(Cc2ccccc2)C[C@H]1c1nc2c(cnn2C2CCOCC2)c(=O)[nH]1`, the max response was 2.05%. On to `COC(=O)CCc1cc2ccoc2c(OC)c1O[C@@H]1O[C@H](CO)[C@@H](O)[C@H](O)[C@H]1O`, for which the call was inactive. In the case of `COc1ccc(Cl)c(Nc2nc3ccccc3nc2NS(=O)(=O)c2cccc(NC(=O)C(C)(C)N)c2)c1`, the max response was -5.68%. Consider `CC[C@H](CO)Nc1nc(NCc2ccc(-c3ccccn3)cc2)c2ncn(C(C)C)c2n1`, for which the Potency is 0.116 µM (active). For the compound `CC(C)C[C@H](CC(=O)NO)C(=O)N[C@@H](Cc1ccc2ccccc2c1)C(=O)N[C@@H](C)C(=O)NCCN`, the max response is 7.03%.

As to `O=C(O)c1ccc(OC2OC(CO)C(O)C(O)C2O)cc1` (centres undefined), the max response was 6.64%. For `C[C@H](NC(=O)CCc1nc2ccccc2c(=O)[nH]1)c1ccccc1`, the max response was -7.76%. In the case of `CC1(C)CC[C@]2(C(=O)O)CC[C@]3(C)C(=CCC4[C@@]5(C)CC[C@H](O[C@@H]6O[C@H](CO)[C@@H](O)[C@H](O)[C@H]6O[C@@H]6O[C@H](CO)[C@@H](O)[C@H](O)[C@H]6O)[C@@](C)(CO)C5CC[C@]43C)[C@@H]2C1` (some centres undefined), the max response was 8.35%. Consider `O=C(O)c1ccc(CN2CCC(CN[C@@H]3C[C@H]3c3ccccc3)CC2)cc1`, for which the max response was 6.54%. The same measure, in the same setting: then `CC1C(=O)CC2C3CCC(C(=O)O)C12CC3(C)CO` (centres undefined), with 0.285%. As to `OC[C@H]1O[C@@H](Oc2cc(O)c3c(c2)O[C@@H](c2ccc(O)cc2)[C@H](O)C3)[C@H](O)[C@@H](O)[C@@H]1O`, the compound was called inactive.

Regarding `NC(=O)Nc1cc(-c2cccc(F)c2)sc1C(=O)NC1CCCNC1` (centres undefined), the Potency was 0.58 µM (active).

As for `CC(C)NCC(C(=O)N1CCN(c2ncnc3c2C(C)CC3O)CC1)c1ccc(Cl)cc1` (centres undefined), the max response was -24.2%. Same read-out and setting: as for `CCO[C@@H]1OC(=O)C[C@@H]1NC(=O)[C@@H]1CCCN1C(=O)[C@@H](NC(=O)c1ccc(N)c(Cl)c1)C(C)(C)C`, the figure is 2.91%.

For `CC1(C)CC[C@]2(C(=O)O[C@@H]3O[C@H](CO)[C@@H](O)[C@H](O)[C@H]3O)CC[C@]3(C)C(=CCC4[C@@]5(C)C[C@@H](O)[C@H](O)[C@](C)(C=O)C5CC[C@]43C)[C@@H]2[C@@H]1O` (some centres undefined), the call was inactive. On to `O=C(O)/C=C/c1ccc(O)c(O[C@@H]2O[C@H](CO)[C@@H](O)[C@H](O)[C@H]2O)c1`, for which the compound was called inactive. As for `CN(C)CC1CCOC1(c1ccccc1)c1ccccc1` (centres undefined), the max response was 5.01%. On the same count and under the same terms, then `O=C1CC2(CCCC2)[C@H](O)C(=O)N1CCCCN1CCN(c2ncccn2)CC1`, with -7.77%. As for `CC(C)/C=C1\NC(=O)C(C(C)C)n2c1nc1c(c2=O)C=CC=CO1` (centres undefined), the max response is 4.42%. With `CCC(C)C(=O)O[C@H]1CCC=C2C=C[C@H](C)[C@H](CC[C@@H](O)C[C@@H](O)CC(=O)O)[C@H]21` (some centres undefined), the max response is 7.29%.

As to `COc1cc(O)cc(C)c1C(=O)OC1C(CO)OC(OC2C(O)C(O)C(O)C(O)C2O)C(O)C1O` (centres undefined), the max response was 2.63%. With `Cc1cc(O)c(-c2ccc([C@@H](C)CN(C)C)cc2)c2c1[nH]c(=O)c1sccc12`, the Potency was 0.0461 µM (active). Turning to `C=CC1C(OC2OC(CO)C(O)C(O)C2O)OC=C2C(=O)N3C(C(=O)O)Cc4c([nH]c5ccccc45)C3CC21` (centres undefined), the max response is 6.21%.

As for `C=C1OC2CC(C(=O)O)C=CC2NC1=O` (centres undefined), the max response is 3.04%. Same read-out and setting: then `C=CC1C(OC2OC(CO)C(O)C(O)C2O)OC=C(C(=O)OC)C1CC1CC(=O)CC(CCc2ccc(O)cc2)O1` (centres undefined), with 0.837%.

Consider `CCOC(=O)CCN(C(=O)c1ccc2c(c1)nc(CNc1ccc(C(=N)N)cc1)n2C)c1ccccn1`, for which the max response was -6.67%.

Values taken from PubChem BioAssay (NCATS).
